In the supplement of paper PMC9588786 one finds relative cell viability data, which are given here for eleven compounds.

Where a name gives a salt, the structure may show the parent alone. ± gives the standard deviation of the averaged measurements.
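Further: viability read as CCK-8 absorbance at 450 nm in cells co-exposed to the GPX4 inhibitor RSL3, relative to a 0.01% DMSO vehicle control.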

The assay relates to HT-1080. In words: relative cell viability with RSL3 co-treatment (fraction of control); higher = stronger protection from RSL3-induced ferroptosis (higher viability). Conditions: 10 µM.
As to `O=C(Nc1cccc(Nc2ncc(Br)c(NCCc3cnc[nH]3)n2)c1)N1CCCC1`, the relative cell viability worked out at 0.743 ± 0.04. As for `C#Cc1cccc(Nc2ncnc3cc(OCCOC)c(OCCO)cc23)c1`, the figure is 0.597 ± 0.081; as for `CN1CCN(C2CCN(C(=O)Nc3cc(Oc4ccc(NC(=O)C5(C(=O)Nc6ccc(F)cc6)CC5)c(F)c4)ccn3)CC2)CC1` [Golvatinib (E7050)], 0.717 ± 0.065; as for `Cc1ccc(NC(=O)c2ccc(CN3CCN(C)CC3)cc2)cc1Nc1nccc(-c2cccnc2)n1` [Imatinib Mesylate (STI571)], 0.733 ± 0.17. As for `COc1cc(Nc2ncc(F)c(Nc3ccc4c(n3)N(COP(=O)(O)O)C(=O)C(C)(C)O4)n2)cc(OC)c1OC` [Fostamatinib (R788)], the figure is 0.6 ± 0.017; as for `Cc1c(F)cc(C(=O)NC2CC2)cc1-c1ccc(C(=O)NCC(C)(C)C)cn1`, 0.563 ± 0.12. As for `CNc1nc(Nc2cnn([C@H]3CCN(C4COC4)C[C@@H]3F)c2Cl)ncc1C(F)(F)F`, the figure is 0.617 ± 0.032; as for `Cn1cc(-c2ccc3nnc(C(F)(F)c4ccc5ncccc5c4)n3n2)cn1`, 0.743 ± 0.04. As to `CCCCOc1c(C(=O)c2c(F)cc(C)cc2F)c[nH]c2nncc1-2`, the relative cell viability is 0.903 ± 0.24.

As to `Cn1ncc(Cl)c1-c1cc(C(=O)N[C@H](CN)Cc2ccc(F)c(F)c2)oc1Cl`, the relative cell viability stood at 0.753 ± 0.07. Take `CO[C@H]1C[C@@H]2CC[C@@H](C)[C@@](O)(O2)C(=O)C(=O)N2CCCC[C@H]2C(=O)O[C@H]([C@H](C)C[C@@H]2CC[C@@H](OCCO)[C@H](OC)C2)CC(=O)[C@H](C)/C=C(\C)[C@@H](O)[C@@H](OC)C(=O)[C@H](C)C[C@H](C)/C=C/C=C/C=C/1C` [Everolimus (RAD001)]: the relative cell viability was determined as 0.607 ± 0.13.
